Measured values: PubChem BioAssay AID1159580 (chemical genetic matrix, 2015)
Several values for one entry are separate records, joined by “and”; a condition that tells them apart may be missing. Equal values may be shown once. Out of some 5,500 compounds screened, about 2,000 (36%) were called active. Not shown: some 18% with an inconclusive outcome. Cut-off read from the data, not from the text of the source: active = normalized growth mostly below about 0.91 (no sharp cut-off); inconclusive = no clear call, values can overlap the other calls; inactive = mostly above about 0.92. This is one part of the list.

Assay: chemical genetic growth profiling, strain panel (AID 1159580);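 note: tested at 20 µM; growth read once vehicle control cultures reached saturation at 30 °C; 1 = growth at the plate median or of vehicle wells; lower values mean less growth of the strain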
Details: S. cerevisiae deletion strains, growth OD

Measured: normalized growth

O=c1c(O)c(-c2ccc(O)c(O)c2)oc2cc(O)ccc12
inactive: locus YAL021C, strain ccr4, stronger effect = lower value 1 | locus YAL026C, strain drs2, stronger effect = lower value 0.965 | locus YAL030W, strain snc1, stronger effect = lower value 1 | locus YBL061C, strain skt5, stronger effect = lower value 0.964 | locus YBR009C, strain hhf1, stronger effect = lower value 1.01 | locus YBR021W, strain FUR4, stronger effect = lower value 0.961 | locus YBR023C, strain chs3, stronger effect = lower value 0.961 | locus YBR171W, strain sec66, stronger effect = lower value 0.977 | locus YBR229C, strain ROT2, stronger effect = lower value 0.993 | locus YBR231C, strain swc5, stronger effect = lower value 0.921 | locus YBR279W, strain paf1, stronger effect = lower value 0.983 | locus YCL011C, strain gbp2, stronger effect = lower value 0.982 | locus YCL016C, strain dcc1, stronger effect = lower value 0.977 | locus YCL029C, strain bik1, stronger effect = lower value 0.988 | locus YCL069W, strain vba3, stronger effect = lower value 1.01 | locus YCR088W, strain abp1, stronger effect = lower value 1 | locus YDL005C, strain med2, stronger effect = lower value 0.987 | locus YDL035C, strain GPR1, stronger effect = lower value 0.864 | locus YDL040C, strain nat1, stronger effect = lower value 1 | locus YDL101C, strain DUN1, stronger effect = lower value 0.98 | locus YDL134C, strain PPH21, stronger effect = lower value 0.955 | locus YDL185W, strain tfp1, stronger effect = lower value 0.972 | locus YDL192W, strain arf1, stronger effect = lower value 0.946 | locus YDR001C, strain nth1, stronger effect = lower value 1 | locus YDR069C, strain doa4, stronger effect = lower value 0.904 | locus YDR101C, strain arx1, stronger effect = lower value 0.957 | locus YDR137W, strain rgp1, stronger effect = lower value 0.978 | locus YDR150W, strain NUM1, stronger effect = lower value 0.946 | locus YDR159W, strain sac3, stronger effect = lower value 0.934 | locus YDR195W, strain ref2 0.969 | locus YDR297W, strain sur2, stronger effect = lower value 0.966 | locus YDR318W, strain mcm21, stronger effect = lower value 0.927 | locus YDR334W, strain swr1, stronger effect = lower value 0.981 | locus YDR335W, strain msn5, stronger effect = lower value 0.995 | locus YDR388W, stronger effect = lower value 0.974 | locus YDR392W, strain spt3, stronger effect = lower value 0.845 | locus YEL003W, strain gim4, stronger effect = lower value 0.961 | locus YEL037C, strain rad23, stronger effect = lower value 0.988 | locus YEL061C, strain CIN8 (second series), stronger effect = lower value 0.996 | locus YEL061C, strain CIN8, stronger effect = lower value 0.95 | locus YER015W, strain faa2, stronger effect = lower value 0.974 | locus YER016W, strain bim1, stronger effect = lower value 0.989 | locus YER110C, stronger effect = lower value 0.982 | locus YER111C, strain swi4, stronger effect = lower value 0.97 | locus YER155C, strain BEM2 (second series), stronger effect = lower value 0.89 | locus YER155C, strain BEM2, stronger effect = lower value 1.02 | locus YFR010W, strain ubp6, stronger effect = lower value 0.96 | locus YGL078C, strain dbp3, stronger effect = lower value 0.988 | locus YGL167C, strain pmr1, stronger effect = lower value 0.972 | locus YGL173C, strain kem1, stronger effect = lower value 0.938 | locus YGL227W, strain vid30, stronger effect = lower value 0.994 | locus YGL240W, strain doc1, stronger effect = lower value 1.03 | locus YGL248W, strain PDE1, stronger effect = lower value 0.923 | locus YGL253W, strain hxk2, stronger effect = lower value 0.969 | locus YGR252W, strain gcn5, stronger effect = lower value 0.873 | locus YHR013C, strain ard1, stronger effect = lower value 0.94 | locus YHR027C, strain rpn1, stronger effect = lower value 0.988 | locus YHR079C, strain IRE1 (second series), stronger effect = lower value 0.978 | locus YHR094C, strain hxt1, stronger effect = lower value 1.01 | locus YHR142W, strain chs7, stronger effect = lower value 0.982 | locus YHR200W, strain rpn10, stronger effect = lower value 0.938 | locus YIL073C, strain SPO22, stronger effect = lower value 0.851 | locus YIL125W, strain kgd1, stronger effect = lower value 0.967 | locus YIR030C, strain dcg1, stronger effect = lower value 1.01 | locus YJL092W, strain hpr5, stronger effect = lower value 0.995 | locus YJL095W, strain BCK1 (second series), stronger effect = lower value 0.981 | locus YJL115W, strain asf1, stronger effect = lower value 0.998 | locus YJL129C, strain trk1, stronger effect = lower value 0.966 | locus YJL134W, strain LCB3, stronger effect = lower value 1 | locus YJL154C, strain vps35, stronger effect = lower value 0.999 | locus YJL164C, strain tpk1, stronger effect = lower value 0.985 | locus YJL166W, strain qcr8, stronger effect = lower value 0.986 | locus YJL168C, strain set2, stronger effect = lower value 0.985 | locus YJL187C, strain SWE1 (second series), stronger effect = lower value 0.915
active: locus YAL013W, strain DEP1, stronger effect = lower value 0.836 | locus YDL074C, strain BRE1, stronger effect = lower value 0.742 | locus YDR162C, strain NBP2, stronger effect = lower value 0.831 | locus YDR502C, strain sam2, stronger effect = lower value 0.915 | locus YER167W, strain BCK2, stronger effect = lower value 0.9 | locus YGL086W, strain mad1, stronger effect = lower value 0.905 | locus YGR078C, strain PAC10, stronger effect = lower value 0.756 | locus YGR135W, strain pre9, stronger effect = lower value 0.85 | locus YGR229C, strain SMI1, stronger effect = lower value 0.372 | locus YHR030C, strain SLT2, stronger effect = lower value 0.899 and 0.324 | locus YHR079C, strain IRE1, stronger effect = lower value 0.381 | locus YHR129C, strain ARP1, stronger effect = lower value 0.861 | locus YIL066C, strain RNR3, stronger effect = lower value 0.846 | locus YJL095W, strain BCK1, stronger effect = lower value 0.743 and 0.428 | locus YJR043C, strain POL32, stronger effect = lower value 0.778 | locus YJR066W, strain TOR1, stronger effect = lower value 0.59 | locus YJR075W, strain HOC1, stronger effect = lower value 0.83
